Screens as filed in PubChem BioAssay.
Most compounds without a hit are left out; they make up all but 2.7% or so of the library.
GLP-1R agonist – activates the human GLP-1 receptor | P43220 | HEK293 GLP-1R CRE-luciferase, luminescence, 4-6 h; cells express a hypersensitive GLP-1R form | Potency, µM (series often up to 45.6 µM), for the others: at the top dose activation, hits mostly activators | 380,000 compounds, 0.007% hits | AID 624172; also: % of control where 0% means no effect
TrxR1 substrate – substrates of rat thioredoxin reductase 1. O89049. purified TrxR1 substrate turnover, NADPH consumption readout. Potency, µM (series often up to 114 µM), for the others: top-dose activity change, negative = substrate turnover. 390,000 compounds, 0.01% hits. AID 588456; also: % is scaled to controls: 0 for no effect and ±100 for the full control effect; nearly all actives have a fitted effect of over 50% in size
Target sequence (O89049 whole entry, looked up): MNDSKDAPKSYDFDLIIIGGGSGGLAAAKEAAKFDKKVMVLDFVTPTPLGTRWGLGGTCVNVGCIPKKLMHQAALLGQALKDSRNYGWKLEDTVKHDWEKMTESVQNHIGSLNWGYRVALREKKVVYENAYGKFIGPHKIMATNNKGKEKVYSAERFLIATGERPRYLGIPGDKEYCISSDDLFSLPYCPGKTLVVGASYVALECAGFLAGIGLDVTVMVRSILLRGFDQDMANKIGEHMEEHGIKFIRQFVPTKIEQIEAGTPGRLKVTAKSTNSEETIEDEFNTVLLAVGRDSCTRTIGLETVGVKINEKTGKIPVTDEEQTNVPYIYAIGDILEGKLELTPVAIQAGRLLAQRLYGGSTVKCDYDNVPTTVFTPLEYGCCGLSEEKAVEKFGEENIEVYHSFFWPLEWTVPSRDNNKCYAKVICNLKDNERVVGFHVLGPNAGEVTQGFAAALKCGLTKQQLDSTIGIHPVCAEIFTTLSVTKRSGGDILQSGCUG
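Rat TrxR1, dispensed at 90 nM, was prereduced with 400 uM NADPH (final) for 5 min at ~22 deg C, then incubated with compound 15 min before 400 uM selenite. A first-read NADPH fluorescence drop versus no-compound background flagged substrates.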
GLP-1R inv ag – GLP-1 receptor (human) inverse agonism; P43220; HEK293 GLP-1R CRE-luciferase, luminescence, 24 h; GLP-1R form is constitutively active; Potency, µM (top dose mostly 38.3 µM), without a hit: top-dose activity change, negative = inhibition, actives largely listed as inhibitors; 410,000 compounds, 1.6% hits; AID 624417; also: % is scaled to controls: 0 for no effect and ±100 for the full control effect; nearly all actives have a fitted effect of over 55% in size
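Constitutively active GLP-1R drives a cAMP-responsive luciferase in stably transfected HEK293 cells; test compounds are added after overnight (12 h) attachment and left 24 hr, and signal loss in luminescence marks inhibition.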
mIDH1 inhibitor – blocks human mutant IDH1 R132H enzyme; O75874; IDH1-R132H enzyme, NADPH consumption, diaphorase/resazurin fluorescence; Potency, µM (top dose mostly 76.6 µM), without a hit: at the top dose activity change, negative = inhibition, most hits filed as inhibitors; 390,000 compounds, 0.093% hits; also: % is scaled to controls: 0 for no effect and ±100 for the full control effect; nearly all actives have a fitted effect of over 65% in size
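IDH1-R132H (0.5 ug/mL) preincubated 30 min with compound, then NADPH (0.016 mM) and alpha-KG (2 mM) added; 80 min at RT, pH 7.5. Remaining NADPH coupled via diaphorase/resazurin to fluorescence (540/590 nm); concentration-response curves normalized to no-enzyme control.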
TrxR1 inh – inhibitors of rat thioredoxin reductase 1; O89049; Potency, µM (top dose mostly 114 µM), for inactives: top-dose activity change, negative = inhibition, most hits filed as inhibitors; recombinant rTrxR1, NADPH fluorescence consumption, selenite substrate; 390,000 compounds, 1% hits; also: % is scaled to controls: 0 for no effect and ±100 for the full control effect; nearly all actives have a fitted effect of over 65% in size
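Rat TrxR1 (90 nM in the dispensed reagent) was pre-reduced with 400 uM NADPH for 5 min at room temperature, then incubated with compound for 15 min. After 400 uM selenite was added, NADPH fluorescence (Ex 340/Em 450 nm) was followed for 8 min.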
GLP1R cytotox – cytotoxicity counter-screen for GLP-1 receptor inverse agonists; 410,000 compounds, 0.13% hits; HEK293 cAMP-luciferase reporter cells, luminescence, 24 h; AID 624418; Potency, µM (top dose mostly 38.3 µM), without a hit: at the top dose activity change, negative = inhibition, usual class: inhibitors;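 also: loss of luciferase light is scored as toxicity; % is scaled to controls: 0 for no effect and ±100 for the full control effect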
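Here, cytotoxicity is scored as loss of luminescence. The MLSMR collection was tested on cells seeded in medium containing 10% Nu serum, with a 24 hr compound exposure preceded by 12 hours of culture.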
* hit, by the source's call; [ ] = another dose, or the depositor's remark. Calls follow the shape of the dose curve; as a rule, active = well fitted curve in the direction sought with a large enough effect; inconclusive = small, poorly fitted or top-dose-only effect, or another doubt; inactive = no such curve, though single readings can be large; an effect the other way counts as inactive or inconclusive. Potency is read from the fitted curve at half-maximal effect.

What do the screens show for `CCN1CCN(CCNC(=O)c2ccc3c(c2)N(Cc2ccc(F)cc2)C(=O)/C(=C/c2ccccc2)S3)CC1`?
GLP-1R agonist: -0.4%; TrxR1 substrate: 0.1%; GLP-1R inv ag: 10µM*; mIDH1 inhibitor: 8.1%; TrxR1 inh: -5.1%; GLP1R cytotox: inconclusive

Results for Cc1ccc2nc(-c3ccc(C)s3)c(Nc3ccc4c(c3)OCCO4)n2c1 ?
GLP-1R agonist: 11.4%; TrxR1 substrate: 14.3%; GLP-1R inv ag: -8.3%; mIDH1 inhibitor: 12.1%; TrxR1 inh: 19.1%; GLP1R cytotox: 1.7%

How did COc1ccc(NC(=O)c2ccc3c(SCC(=O)O)c4c(nc3c2)CCC4)c(OC)c1 do in these assays?
GLP-1R agonist: -3.4%; TrxR1 substrate: -7.8%; GLP-1R inv ag: 5.3%; mIDH1 inhibitor: 3.7%; TrxR1 inh: -8.7%; GLP1R cytotox: 4.5%

How did CCCOC(=O)c1ccc(-c2ccc(C=O)o2)cc1 do in these assays?
GLP-1R agonist: -1.4%; TrxR1 substrate: 73.7%; GLP-1R inv ag: 16.6%; mIDH1 inhibitor: 6.3%; TrxR1 inh: 31.6µM*; GLP1R cytotox: 12.3%

How did CN1/C(=C\C(=O)COC(=O)c2ccccc2O)C(C)(C)c2ccccc21 do in these assays?
GLP-1R agonist: 12.9%; TrxR1 substrate: 5.0%; GLP-1R inv ag: inconclusive; mIDH1 inhibitor: 0.4%; TrxR1 inh: 23.4%; GLP1R cytotox: -1.9%

What do the screens show for `CC1CCCC2(C1)NC(=S)N(c1ccccc1)N2` (stereo unspecified)?
GLP-1R agonist: 2.5%; TrxR1 substrate: -8.0%; GLP-1R inv ag: 5.01µM*; mIDH1 inhibitor: 1.2%; TrxR1 inh: -14.9%; GLP1R cytotox: -31.3%

Results for N#Cc1ccccc1NC(=S)NC(=O)c1cccnc1 ?
GLP-1R agonist: 1.1%; TrxR1 substrate: 10.3%[57.1 µM]; GLP-1R inv ag: 25.2%; mIDH1 inhibitor: 5.6%; TrxR1 inh: 3.55µM*; GLP1R cytotox: 2.7%

What do the screens show for `CC(=O)N1CCN(c2csc3ccc(F)cc3c2=O)CC1`?
TrxR1 substrate: -3.4%[57.1 µM]; GLP-1R inv ag: 5.1%; mIDH1 inhibitor: -24.0%; TrxR1 inh: 2.3%[57.1 µM]; GLP1R cytotox: -10.6%

Results for Cc1cc(S(=O)(=O)c2ccc(Cl)cc2)nc(S(=O)(=O)c2ccc(Cl)cc2)c1C#N ?
GLP-1R agonist: -9.5%; GLP-1R inv ag: inconclusive; mIDH1 inhibitor: 11.2%; GLP1R cytotox: inconclusive

What do the screens show for `O=c1cc(-c2ccc(O)cc2)oc2c(O)c(O)c(O)c(O)c12`?
GLP-1R agonist: -0.2%; TrxR1 substrate: -15.0%; GLP-1R inv ag: 10.6%; mIDH1 inhibitor: inconclusive; TrxR1 inh: 15.8µM*; GLP1R cytotox: -14.3%

How did O=C(N/N=C/c1ccc(N2CCOCC2)o1)c1cccc(F)c1 do in these assays?
GLP-1R agonist: -4.3%; TrxR1 substrate: -1.0%; GLP-1R inv ag: 55.7%; mIDH1 inhibitor: -3.2%; TrxR1 inh: 11.2µM*; GLP1R cytotox: -14.3%

Results for COc1ccc(/C=C/CN2CCCC(CO)(Cc3cccc(Cl)c3)C2)cc1 (stereo unspecified) ?
GLP-1R agonist: 21.5%; TrxR1 substrate: 0.6%; GLP-1R inv ag: 3.16µM*; mIDH1 inhibitor: -2.0%; TrxR1 inh: 3.9%; GLP1R cytotox: inconclusive

How did COc1ccc(S(=O)(=O)n2nc(-n3c(C)ccc3C)c3c(F)cccc32)cc1OC do in these assays?
GLP-1R agonist: -0.5%; TrxR1 substrate: 5.4%[57.1 µM]; GLP-1R inv ag: 10µM*; mIDH1 inhibitor: 4.7%; TrxR1 inh: 6.9%[57.1 µM]; GLP1R cytotox: 27.8%

How did COc1ccc2c(c1)CCc1c(C(=O)NCc3ccco3)noc1-2 do in these assays?
GLP-1R agonist: 1.0%; TrxR1 substrate: 6.0%; GLP-1R inv ag: 0.0%; mIDH1 inhibitor: -2.9%; TrxR1 inh: -11.0%; GLP1R cytotox: -6.6%

What do the screens show for `CCOC(=O)c1c(C)[nH]c(C)c1C(=O)COC(=O)/C=C/c1ccco1`?
GLP-1R agonist: -2.6%; TrxR1 substrate: -4.6%; GLP-1R inv ag: 5.3%; mIDH1 inhibitor: 23.4%; TrxR1 inh: 20µM*; GLP1R cytotox: -22.8%
